Experimental data as given in PubChem BioAssay.
Calls of active or inactive are those of the source.

Legend:
[1] = test system: Human papillomavirus type 1a protein E7 (residues 44-93); experiment: small molecules binding HPV E7 44-93 – biochemical, small-molecule microarray, residues 44-93, 635 nm fluorescence, primary screen (AID 1108); conditions: fluorescence 635 nm, higher = more signal;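 also: E7 fragment applied at 1 µg/mL in TBST for 1 h at 4 C; score combines spot fluorescence with its signal to noise ratio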
[2] = hepatitis C replication reporter changes, two-sided – Huh7 cells, luciferase reporter, HCV replication inhibitor project, primary screen (AID 1109); conditions: Huh7 HCV replicon luciferase reporter, 48 h; higher = more signal;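 also: huh7 hepatoma cells harbouring a luciferase neomycin HCV replicon reporter; luciferase luminescence as measure of HCV replicon replication; test concentration not given here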
[3] = molecular target: Left-right determination factor 2 (Homo sapiens) (UniProt O00292); experiment: small molecules binding LEFTY2 protein – biochemical, small-molecule microarray, 635 nm fluorescence scan, primary screen (AID 1110); conditions: higher = more signal
[4] = molecular target: Calmodulin-1 (Homo sapiens) (UniProt P0DP23); experiment: small molecules binding calmodulin-1 with EGTA – biochemical, small-molecule microarray, Cy5-labelled CALM1, profiling panel (AID 1111); conditions: Cy5-CALM1 binding fluorescence, higher = more signal;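 also: labelled calmodulin applied in Tris saline Tween buffer holding calcium plus EGTA and DTT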
[5] = molecular target: Calmodulin-1 (Homo sapiens) (UniProt P0DP23); experiment: small molecules binding Ca-loaded calmodulin-1 – biochemical, small-molecule microarray, Cy5-labelled CALM1, plus calcium, artefact control for SMM control-protein annotation, profiling panel (AID 1112); conditions: Cy5-CALM1 binding fluorescence, higher = more signal;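 also: score merges spot fluorescence with signal to noise from triplicate slides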
[6] = probe aWnt5a binding to arrayed compounds – biochemical, biotinylated probe, 635/667 nm fluorescence, primary screen (AID 1113); conditions: small-molecule microarray, higher = more signal;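 also: score merges 667 nm fluorescence intensity with signal-to-noise per printed feature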
[7] = probe aShh binding to arrayed compounds – biochemical, biotinylated probe, 635/667 nm fluorescence, primary screen (AID 1114); conditions: small-molecule microarray, higher = more signal;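 also: probe is biotin-labelled aShh protein from a stem cell growth factor screen; measures binding of labelled protein to compounds printed on the slide; score merges feature fluorescence at 667 nm with signal-to-noise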
[8] = probe aNog binding to arrayed compounds – biochemical, biotinylated probe, 635/667 nm fluorescence, primary screen (AID 1115); conditions: small-molecule microarray, higher = more signal;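 also: probe is biotinylated aNog protein used at 0.15 µg/mL for 1 h at 4 C; z-score combines 667 nm fluorescence of each spot with its signal to noise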
[9] = molecular target: Torsin-1A-interacting protein 1 (Homo sapiens) (UniProt Q5JTV8); experiment: compound microarray binding of lysate hLAP1 – cell lysate, small-molecule microarray, COS7 lysate, 635/667 nm fluorescence, primary screen (AID 1116); conditions: 635 nm fluorescence, higher = more signal
[10] = molecular target: Alpha-bungarotoxin (Bungarus multicinctus) (UniProt P60615); experiment: compounds binding labelled alpha-BTX control protein – biochemical, small-molecule microarray, Alexa647 label, 635/667 nm fluorescence, artefact control for SMM control protein annotation, profiling panel (AID 1117); conditions: alpha-BTX-A647 binding fluorescence, higher = more signal
[11] = molecular target: Albumin (Bos taurus) (UniProt P02769); experiment: compounds binding labelled BSA control protein – biochemical, small-molecule microarray, Alexa647 label, 635/667 nm fluorescence, artefact control for SMM control protein annotation, profiling panel (AID 1118); conditions: BSA-A647 binding, fluorescence 635 nm, higher = more signal;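 also: score merges 667 nm emission intensity and signal-to-noise per printed compound spot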
[12] = probe aXIP binding to arrayed compounds – biochemical, NeuroSMM set, 635/667 nm fluorescence, primary screen (AID 1119); conditions: small-molecule microarray, higher = more signal, called active from +8 up or from −8 down;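 also: probe is the protein aXip251-270 applied at 1 µg/mL to compound-printed slides; binding of probe to printed compounds measured as 667 nm fluorescence plus signal to noise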
[13] = probe aNOTCH3 binding on compound microarray – biochemical, small-molecule microarray, 635/667 nm fluorescence, primary screen (AID 1120); conditions: higher = more signal;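 also: probe is a biotin-tagged antibody raised against NOTCH3 rather than NOTCH3 protein; score merges spot fluorescence near 667 nm with spot signal to noise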
[14] = probe aNOTCH2 binding on compound microarray – biochemical, small-molecule microarray, 635/667 nm fluorescence, primary screen (AID 1121); conditions: higher = more signal;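 also: score merges feature fluorescence read at 667 nm with its signal to noise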
[15] = molecular target: Carbonic anhydrase 2 (Homo sapiens) (UniProt P00918); experiment: compounds binding carbonic anhydrase 2 – biochemical, small-molecule microarray, Alexa647-labelled CAII, profiling panel (AID 1122); conditions: CAII-A647 binding fluorescence, higher = more signal
[16] = COS7 lysate on small-molecule microarray, probe aHis, 635 nm (AID 1123); conditions: COS7 cell lysate, fluorescence, higher = more signal;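 also: z-score combines 667nm fluorescence intensity with signal-to-noise per printed compound spot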
[17] = probe aLAP1 signal on lysate-treated microarray – cell lysate, small-molecule microarray, COS7 lysate, primary screen (AID 1124); conditions: probe aLAP1, fluorescence, higher = more signal;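 also: lysate comes from COS7 cells expressing LAP1 and is applied at 0.3 µg/mL; score merges spot fluorescence near 667 nm with signal-to-noise over triplicate slides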
[18] = test system: Sam68 (KHDRBS1); experiment: compounds binding KHDRBS1 protein – biochemical, small-molecule microarray, 635 nm fluorescence, primary screen (AID 1125); conditions: higher = more signal;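 also: score merges 667 nm channel intensity with signal to noise over triplicate slides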
[19] = test system: Chordin-like protein 2 (CHRDL2); experiment: compounds binding chordin-like 2 – biochemical, small-molecule microarray, 635 nm fluorescence, primary screen (AID 1126); conditions: fluorescence 635 nm, higher = more signal;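 also: printed compound slides probed with Chrdl2 protein at 4 µg/mL for 1 h at 4 C; score merges 667 nm emission intensity with signal to noise over three replicate slides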
[20] = molecular target: Concanavalin-A (Canavalia ensiformis) (UniProt P02866); experiment: compounds binding concanavalin A lectin – biochemical, small-molecule microarray, Alexa647 label, 635 nm, artefact control for SMM control protein annotation, primary screen (AID 1127); conditions: ConA-A647 binding fluorescence, higher = more signal;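 also: z combines 667 nm emission intensity with signal-to-noise across three replicate slides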
Concanavalin-A (Canavalia ensiformis), sequence (P02866 whole entry, looked up): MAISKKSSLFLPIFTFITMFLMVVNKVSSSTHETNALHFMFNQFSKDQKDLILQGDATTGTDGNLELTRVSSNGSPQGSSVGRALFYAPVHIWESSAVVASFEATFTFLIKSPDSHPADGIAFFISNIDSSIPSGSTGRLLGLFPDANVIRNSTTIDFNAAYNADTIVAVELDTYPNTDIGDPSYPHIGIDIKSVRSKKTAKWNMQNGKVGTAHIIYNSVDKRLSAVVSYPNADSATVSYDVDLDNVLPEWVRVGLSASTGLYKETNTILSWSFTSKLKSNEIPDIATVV

Torsin-1A-interacting protein 1 (Homo sapiens), sequence (Q5JTV8 whole entry, looked up): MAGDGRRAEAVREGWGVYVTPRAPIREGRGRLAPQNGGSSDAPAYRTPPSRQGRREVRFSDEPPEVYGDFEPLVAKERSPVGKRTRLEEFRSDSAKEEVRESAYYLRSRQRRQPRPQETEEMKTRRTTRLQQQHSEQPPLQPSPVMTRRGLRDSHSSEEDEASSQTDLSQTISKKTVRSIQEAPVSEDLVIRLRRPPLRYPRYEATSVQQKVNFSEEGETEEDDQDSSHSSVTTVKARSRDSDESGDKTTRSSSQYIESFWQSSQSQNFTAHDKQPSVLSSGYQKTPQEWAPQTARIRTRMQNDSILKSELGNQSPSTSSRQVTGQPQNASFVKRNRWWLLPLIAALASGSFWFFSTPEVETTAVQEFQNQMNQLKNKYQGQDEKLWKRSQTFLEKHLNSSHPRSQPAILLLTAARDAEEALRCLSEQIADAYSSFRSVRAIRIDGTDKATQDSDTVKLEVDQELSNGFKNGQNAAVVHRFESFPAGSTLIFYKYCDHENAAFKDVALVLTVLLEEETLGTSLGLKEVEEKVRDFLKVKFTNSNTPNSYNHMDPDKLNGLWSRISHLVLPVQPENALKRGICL
Alpha-bungarotoxin (Bungarus multicinctus), sequence (P60615 whole entry, looked up): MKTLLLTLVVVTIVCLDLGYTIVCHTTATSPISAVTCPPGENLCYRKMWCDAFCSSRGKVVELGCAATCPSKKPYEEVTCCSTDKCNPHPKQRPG
Left-right determination factor 2 (Homo sapiens), sequence (O00292 whole entry, looked up): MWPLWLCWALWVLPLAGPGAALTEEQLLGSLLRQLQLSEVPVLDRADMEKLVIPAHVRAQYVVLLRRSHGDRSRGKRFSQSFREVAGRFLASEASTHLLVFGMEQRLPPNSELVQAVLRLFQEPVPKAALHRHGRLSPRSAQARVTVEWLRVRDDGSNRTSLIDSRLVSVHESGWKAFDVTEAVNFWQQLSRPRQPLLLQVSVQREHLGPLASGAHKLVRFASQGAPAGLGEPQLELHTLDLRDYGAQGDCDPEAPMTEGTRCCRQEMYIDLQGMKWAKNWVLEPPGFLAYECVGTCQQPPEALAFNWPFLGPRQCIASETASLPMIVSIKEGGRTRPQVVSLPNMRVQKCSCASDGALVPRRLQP
Albumin (Bos taurus), sequence (P02769 whole entry, looked up): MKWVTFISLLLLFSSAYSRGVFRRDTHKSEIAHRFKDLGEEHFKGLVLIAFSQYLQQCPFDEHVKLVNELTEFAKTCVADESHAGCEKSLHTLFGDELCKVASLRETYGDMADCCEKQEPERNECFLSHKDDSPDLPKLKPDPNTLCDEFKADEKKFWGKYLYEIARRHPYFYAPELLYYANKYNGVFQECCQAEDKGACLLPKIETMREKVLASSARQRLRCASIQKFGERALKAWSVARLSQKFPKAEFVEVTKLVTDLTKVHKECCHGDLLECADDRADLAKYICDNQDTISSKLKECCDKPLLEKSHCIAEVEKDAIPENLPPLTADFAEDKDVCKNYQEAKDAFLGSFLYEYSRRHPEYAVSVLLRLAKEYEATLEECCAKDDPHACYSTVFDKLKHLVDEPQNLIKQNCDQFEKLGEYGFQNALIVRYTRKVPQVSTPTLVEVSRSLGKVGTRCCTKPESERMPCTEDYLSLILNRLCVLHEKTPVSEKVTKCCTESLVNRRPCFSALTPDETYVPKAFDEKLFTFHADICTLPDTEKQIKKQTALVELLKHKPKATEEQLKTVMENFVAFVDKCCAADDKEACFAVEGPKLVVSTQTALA

SMILES | composite z-score [1] | z-score [2] | composite z-score [3] | composite z-score [4] | composite z-score [5] | composite z-score [6] | composite z-score [7] | composite z-score [8] | composite z-score [9] | composite z-score [10] | composite z-score [11] | composite Z-score [12] | composite z-score [13] | composite z-score [14] | composite z-score [15] | composite z-score [16] | composite z-score [17] | composite z-score [18] | composite z-score [19] | composite z-score [20]
C=CCOC(=O)[C@H]1[C@@H]2C(=O)O[C@@H](c3ccccc3)[C@@H](c3ccccc3)N2[C@@H](c2ccc(OCCOC(=O)[C@@H]3C[C@@H]4C(=O)N[C@@H](Cc5ccccc5)C(=O)N4[C@@H]3c3ccc(O)cc3)cc2)[C@]12C(=O)Nc1ccccc12 | 1.35 | -1.85 | 0.747 | 1.48 | 0.0137 | -0.124 | -0.232 | 0.281 | 0.409 | 0.948 | 0.527 | 0.129 (inactive) | 0.0382 | -0.181 | 0.67 | 1.74 | 0.509 | 1.3 | 1.11 | 1.16
CCOC(=O)C1=CCC(c2cc3ccccc3[nH]2)N(S(=O)(=O)c2ccccc2[N+](=O)[O-])C1 (stereo not given) | 0.833 | -1.86 | -0.335 | -0.115 | -0.472 | 0.0839 | 0.0121 | -0.142 | 0.161 | 1.97 | 0.476 | 4.63 (inactive) | 0.051 | -0.188 | 0.674 | 2.37 | 0.375 | 0.644 | 0.0846 | 0.558
COCCOC(=O)N1C(=O)[C@@]2(c3cc(C#Cc4ccc(OC)cc4)ccc31)[C@H](c1ccc(OCCO)cc1)N1[C@H](c3ccccc3)[C@H](c3ccccc3)OC(=O)[C@H]1[C@@H]2C(=O)N1CCCCCCC1 | 1.35 | -0.891 | 0.954 | 2.27 | 1.21 | 0.777 | 2.23 | 3.67 | 3.66 | 1.99 | 0.807 | 1.44 (inactive) | 1.29 | 0.177 | 0.4 | 2.92 | 1.23 | 1.25 | 1.31 | 0.927
COC(=O)[C@@]1(Cc2ccc(OC)cc2)[C@H]2c3cc(C(=O)N4CCCC4)n(CCc4ccc(OC)c(Br)c4)c3C[C@H]2CN1C(=O)c1ccccc1 | -0.027 | 0.0171 | -0.38 | 2.19 | 0.967 | -0.0519 | 0.865 | 2.37 | 2.06 | -0.123 | 1.01 | -0.004 (inactive) | 0.0305 | 0.162 | 0.895 | 2.78 | 1.11 | 0.251 | 0.257 | -0.234
C=CCC(OC(C)=O)[C@@H]1[C@@H](N(Cc2cccc3ccccc23)C(=O)c2ccc(C)cc2)c2cc(OCCCO)ccc2N1C(=O)c1ccc2ccccc2n1 (stereo not given in full) | -0.139 | -0.614 | -0.0457 | -0.388 | -0.195 | -0.147 | -0.341 | -0.555 | 0.482 | 1.46 | 0.526 | -0.104 (inactive) | 0.366 | 0.0239 | 0.246 | 0.72 | 0.158 | 0.478 | 0.618 | -0.202
